The record followed here is PubChem BioAssay AID932 (The Scripps Research Institute Molecular Screening Center, 2007).

Screen size: about 200,000 compounds; about 5,100 (2.5%) were called active.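 How the source made its calls: active means activation above the screen-wide mean activation plus 3 SD (cut at about 130% in these data); inactive means the rest.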 Shown is part of a subset that was picked to be rich in actives.

The nature of the assay: potentiators of IFN-gamma driven STAT1 reporter – cell-based, HTS, luciferase reporter, primary screen (AID 932).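 Further: raw ratio to IFN-gamma control signal so 100% means no change and 0% no light.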 The settings on record: NIH 3T3 STAT1-luciferase reporter, luminescence, at 5.5 µM, active compounds read high, 100% = IFN-gamma alone, no compound. In general terms: In a reporter assay the amount or activity of a reporter protein is the signal.
Consider `COc1cc(OC)cc(-c2nc(=S)n3ccsc3n2)c1`, for which the activation (% of control) was 108% (inactive).
On to `Cc1cccc(NC(=O)Nc2cccc(Oc3c(F)c(F)c(F)c(F)c3F)c2)c1`, for which the activation (% of control) is 101% (inactive).
In the case of `Cc1nc(N)c(Br)c(C)c1Br`, the activation (% of control) is 96.7% (inactive).
For the compound `C=CS(=O)c1sc(Cl)c(N2CCOCC2)c1[N+](=O)[O-]` (stereo not given), the activation (% of control) was 86.3% (inactive).
Consider `CNc1nc(Nc2ccc(C)c(Cl)c2)nc(N)c1[N+](=O)[O-]`, for which the activation (% of control) was 142% (active).
With `COC(=O)c1sc(NC(=O)c2csc3c2CCCC3)nc1C`, the activation (% of control) was 149% (active).
With `Cc1ccc(C(=O)OCc2nc(N)nc(Nc3ccccc3C)n2)cc1`, the activation (% of control) is 96.8% (inactive).
For `CC(C)(C)c1ccc(/C=C/C(=O)NC2CCS(=O)(=O)C2)cc1` (stereo not given), the activation (% of control) was 104% (inactive).
`Cc1nc2nc[nH]n2c(=O)c1C/C=C/c1ccccc1`: the activation (% of control) was 102% (inactive).
With `Cc1nc2ccccc2cc1C(=O)N/N=C/c1ccc([N+](=O)[O-])cc1`, the activation (% of control) is 93.6% (inactive).
For `COc1ccccc1-n1c(C)nc2cc(C(=O)NCc3ccc4c(c3)OCO4)ccc21`, the activation (% of control) is 98.5% (inactive).
Next, `CC1CCCN(c2ccc(C(=O)NCCc3ccccc3)cn2)C1` (stereo not given): 147% (active); `Cc1ccc(N(Cc2cc3ccccc3[nH]c2=O)C(=O)c2cccs2)cc1`: 91.2% (inactive).
Turning to `O=C(CN1CCCCC1)Nc1ccccc1Cl`, the activation (% of control) is 103% (inactive).
`Cc1cc(O)ccc1-c1cnc2ccccc2n1`: the activation (% of control) is 108% (inactive).
Turning to `Cc1cccc(-n2c(O)c(C=Nc3ccccc3N)c(=O)[nH]c2=O)c1`, the activation (% of control) is 156% (active).
`Cc1c(NC(=O)Nc2ccccc2)cccc1[N+](=O)[O-]`: the activation (% of control) is 83.6% (inactive).
As for `Cn1cc(CN2CCC(C(O)CCc3ccccc3)CC2)c(-c2ccccc2F)n1` (stereo not given), the activation (% of control) is 97.4% (inactive).
As for `CC(N=Cc1nc(-c2ccccc2)oc1O)c1ccccc1` (stereo not given), the activation (% of control) was 104% (inactive).
Consider `O=C(Nc1ccncc1)c1ccccc1[N+](=O)[O-]`, for which the activation (% of control) was 105% (inactive).
Next, `COC(=O)CCC(=O)N1CCCC(CO)(Cc2ccccc2)C1` (stereo not given): 146% (active).
Regarding `CC(C)(C)NC(=O)NC(=O)COC(=O)Cc1ccc(Cl)cc1Cl`, the activation (% of control) was 103% (inactive).
Regarding `O=c1oc(-c2ccco2)nc2sc3c(c12)CCCCC3`, the activation (% of control) was 110% (inactive).
Next, `Cc1ccc(C2=Nc3c(ccc4ccccc34)C(c3ccncc3)=NN2)cc1`: 37.3% (inactive); `CC(=O)NCC(=O)N(Cc1ccco1)C1(C(=O)NC2CCCC2)CCCCC1`: 89.9% (inactive).
As to `O=C(NCc1cccs1)c1cc(-c2ccccn2)nc2ccc(Br)cc12`, the activation (% of control) is 106% (inactive).
Turning to `CC(C)CCN1CCN(Cc2ccc(C(F)(F)F)cc2)CC1CCO` (stereo not given), the activation (% of control) was 100% (inactive).
For the compound `c1ccc(CCc2nc(-c3ccncc3)no2)cc1`, the activation (% of control) was 117% (inactive).
Regarding `Cc1ccnc(NC(=O)c2ccoc2C)c1`, the activation (% of control) was 127% (inactive).
Consider `COc1ccc2nc(/N=C(\N)NC(=O)Nc3ccccc3)nc(C)c2c1`, for which the activation (% of control) was 104% (inactive).
For `O=C(Nn1c(-c2ccccc2)nc2ccccc2c1=O)c1ccc([N+](=O)[O-])cc1`, the activation (% of control) was 95.4% (inactive).
Next, `COc1ccc(C(=O)Nc2ccc(S(=O)(=O)Nc3onc(C)c3C)cc2)cc1OC`: 104% (inactive); `CCOC(=O)c1oc2c(CN3CCN(CCO)CC3)c(O)c(CC)cc2c(=O)c1-c1nc2ccccc2s1`: 104% (inactive).
Next, `Cc1cc(C)c(C#N)c(N2CCC(C(N)=O)CC2)n1`: 98.4% (inactive).
Regarding `S=C(c1ccc(-c2ccccc2)o1)N1CCCCC1`, the activation (% of control) is 138% (active).
As for `O=C(Nc1ccccc1)c1ccc2nsnc2c1`, the activation (% of control) is 113% (inactive).
Regarding `S=C(NCCc1ccccc1)N1CCCCC1`, the activation (% of control) was 122% (inactive).
As to `CN(C)S(=O)(=O)N1CCN(c2ccc([N+](=O)[O-])cc2)CC1`, the activation (% of control) was 110% (inactive).
Turning to `CN(C)CCN=c1cc(-c2ccccc2)oc2ccc(Cl)cc12`, the activation (% of control) is 148% (active).
On to `C/C(=N\NC(=O)c1cccc(N2CCCC2=O)c1)c1ccc(N)cc1`, for which the activation (% of control) is 113% (inactive).
With `O=C(Cc1csc(Nc2nc(=S)[nH]c3ccccc23)n1)NCCCN1CCN(c2cccc(Cl)c2)CC1`, the activation (% of control) was 90.9% (inactive).
Regarding `CCc1ccc(C2N3CC4([N+](=O)[O-])CN2CC([N+](=O)[O-])(C3)C4(C)C)cc1` (stereo not given), the activation (% of control) was 90.6% (inactive).
Consider `Cc1ccc(NN=C2C(=O)OC(C)(C)OC2=O)c(C)c1`, for which the activation (% of control) was 132% (active).
`CCNC(=O)CC1C(=O)N(c2ccc(OC)cc2)C(=S)N1CCc1ccncc1` (stereo not given): the activation (% of control) was 105% (inactive).
Turning to `Cc1ccc(C(=O)CSc2nc3ccccc3c(=O)n2N)o1`, the activation (% of control) was 140% (active).
On to `CCOc1ccc(-c2nnc(-c3ccco3)o2)cc1`, for which the activation (% of control) was 93.5% (inactive).
For `Cc1ccc(-c2cc(C(=O)N/N=C/C=C/c3ccco3)c3ccccc3n2)cc1C`, the activation (% of control) is 78.9% (inactive).
Regarding `O=c1[nH]n(-c2ccc([N+](=O)[O-])cc2)c(=O)c2ccccc12`, the activation (% of control) is 101% (inactive).
For the compound `O=C(COC(=O)/C=C/c1nc2ccccc2s1)Nc1ccccc1Oc1ccccc1`, the activation (% of control) was 95.5% (inactive).
For the compound `CN(Cc1ccccc1)C(=O)CCc1ccccc1`, the activation (% of control) is 104% (inactive).
